# Test results from PubChem BioAssay (EPA / NIEHS).
# Values joined by “and” are separate entries in the source; they are usually repeats but may differ in a detail not shown here. Equal values may be shown once. Some compounds were tested as several samples or in several runs, with calls that do not always agree. Active and inactive are the calls of the source. The calls were made as follows: active = hit-call score of the fitted dose curve at least 0.9, where 1 is the maximum; inactive = score below 0.9.
# Test: BSK_KF3CT_SRB: Viability Assessment in the BioMAP Diversity Plus: KF3CT Assay (AID 2283069);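 also: fitted for both signal gain and loss against DMSO baseline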
# Details: primary human keratinocytes with fibroblasts
# Procedure: BSK_KF3CT is a cell-based, multiplexed-readout assay that uses keratinocytes and foreskin fibroblasts, a human skin primary cell co-culture, with measurements taken at 24 hours after chemical dosing in a 96-well plate.BSK_KF3CT_SRB is an assay component measured in the BSK_KF3CT assay. It measures 0.1% sulforhodamine related to cell death using Sulforhodamine staining technology.Data from the assay component BSK_KF3CT_SRB was analyzed into 1 assay endpoint. This assay endpoint, BSK_KF3CT_SRB, was analyzed with bidirectional fitting relative to DMSO as the negative control and baseline of activity. Using a type of viability reporter, gain or loss-of-signal activity can be used to understand changes in the signaling. Furthermore, this assay endpoint can be referred to as a primary readout, because this assay has produced multiple assay endpoints where this one serves a signaling function. To generalize the intended target to other relatable targets, this assay endpoint is annotated to the cell morphology intended target family, where the subfamily is cell conformation.
# The levels of cell surface (or secreted, indicated by the prefix "s") biomarker endpoints were measured by ELISA. Overt cytotoxicity to cells in confluent adherent cultures (all systems other than the BT system) was assessed by measuring total protein levels using sulforhodamine B (SRB) staining in parallel cultures at the time of biomarker measurements, indicated as SRB endpoints. For proliferation assays for adherent cell types, individual cell types are cultured at sub-confluence and relative cell numbers quantified by SRB staining at time points optimized for each system (48 h: 3C and CASM3C systems; 72 h: BT and HDF3CGF systems; 96 h: SAg system). SRB was performed by staining cells with 0.1% SRB after fixation with 10% TCA and reading wells at 560 nm.Viability and proliferation of PBMC (T cells) was quantified by Alamar Blue reduction for the SAg and BT systems. For PBMC viability (referred to as PBMC Cytotoxicity within the assay endpoint names), cells were plated (75,000/well in a 96-well plate) and then chemical samples added for 1 h before addition of activators, SEB and TSST-1 (20 ng/mL final concentration each). Cells were incubated for 90 h. Then, Alamar Blue (20 uL/well) (Invitrogen, Cat DAL1100) was added for 6 h, and the plates were read with a fluorescence microplate reader at 546/580 nm (excitation/emission). For PBMC proliferation, cells were plated and activated as above but incubated for only 16 h prior to addition of Alamar Blue. Plates were read after 6 h.
Structure (SMILES),outcome,AC50
CCOP(=S)(OCC)SCSC(C)(C)C,inactive,
CCSC(=O)N(CC)C1CCCCC1,inactive,
CC(C)(O)C(=O)Nc1ccc([N+](=O)[O-])c(C(F)(F)F)c1,inactive,
Oc1ccc(C(c2ccc(O)cc2)(C(F)(F)F)C(F)(F)F)cc1,,24.1 µM (active)
CN(C)c1nc(=O)n(C2CCCCC2)c(=O)n1C,inactive,
Cc1ccc(O)c(C)c1,inactive,
CCCCCCOC(=O)c1ccccc1C(=O)OCCCCCC,inactive,
CCOCCOC(C)=O,inactive,
O=C(O)C(F)(F)C(F)(F)C(F)(F)C(F)(F)C(F)(F)F,inactive,
C[C@]12CCC(=O)C=C1CC[C@@H]1[C@@H]2CC[C@]2(C)C(=O)CC[C@@H]12,inactive,
CCCCCCCCCC[N+](C)(C)CCCCCCCCCC,,5.41 µM (active)
O=S(=O)(O)C(F)(F)C(F)(F)C(F)(F)C(F)(F)C(F)(F)C(F)(F)F,inactive,
CC#Cc1cc(C)nc(Nc2ccccc2)n1,inactive,
C=CC(N)=O,inactive,
Cc1cc2c3c(c1)C(c1ccccc1)=N[C@@H](NC(=O)c1ccncc1)C(=O)N3CC2,inactive,
CC(c1ccc(O)cc1)(c1ccc(O)cc1)c1ccc(O)cc1,,29.9 µM (active)
Oc1c(Cl)c(Cl)c(Cl)c(Cl)c1Cl,inactive,6.37 µM (active)
CCOC(=O)C(O)(c1ccc(Cl)cc1)c1ccc(Cl)cc1,inactive,
Cc1ccccc1[N+](=O)[O-],inactive,
CN(C)CCO,inactive,

Structure (SMILES),outcome,AC50
CCC(C)(CC)c1cc(NC(=O)c2c(OC)cccc2OC)on1,inactive,
C1CC2OC2CC1C1CO1 (stereo not given),inactive,
Cc1cccc(C)c1N,inactive,
Clc1ccc(C(Cl)(Cl)Cl)cc1,inactive,
C[C@]12CCC(=O)C=C1CC[C@@H]1[C@@H]2CC[C@@]2(C)[C@H]1CC[C@]2(C)O,inactive,
CC1=C2C[C@H]3[C@@H](CC=C4C[C@@H](O)CC[C@@]43C)[C@@H]2CC[C@]12O[C@@H]1C[C@H](C)CN[C@H]1[C@H]2C,inactive,
CCC(=O)O[C@H]1CC[C@H]2[C@@H]3CCC4=CC(=O)CC[C@]4(C)[C@H]3CC[C@]12C,,36.3 µM (active)
CC(C)(c1ccccc1)c1ccc(O)cc1,,33.1 µM (active)
O=C(O)C(F)(F)C(F)(F)C(F)(F)C(F)(F)C(F)(F)C(F)(F)C(F)(F)C(F)(F)C(F)(F)F,,33.1 µM (active) and 50.3 µM (active) and 50.8 µM (active)
O=C(N[C@H]1CN2CCC1CC2)c1cc2ccoc2cn1,inactive,
CCC(C)(c1ccc(O)cc1)c1ccc(O)cc1,inactive,
CCC(C)c1cc([N+](=O)[O-])cc([N+](=O)[O-])c1O (stereo not given),inactive,
Cc1cc(-c2ccc(N)c(C)c2)ccc1N,inactive,
CCNc1nc(NC(C)C)nc(SC)n1,inactive,
Cc1ccccc1CO[C@@H]1C[C@@]2(C(C)C)CC[C@]1(C)O2,inactive,
Nc1ccc(-c2ccc(N)cc2)cc1,inactive,
O=NN(c1ccccc1)c1ccccc1,inactive,
CCCCCCCCCc1ccc(O)cc1,,14.6 µM (active)
C=CC(=O)NCNC(=O)C=C,inactive,
